Source: PubChem
In the library only some 3.8% were active in any assay of this set; here they are far more common.
TGFb SMAD3 inh – blocks TGF-b signaling | HepG2 CAGA-GFP TGF-b/SMAD3 reporter, GFP fluorescence, 18 h; TGF-beta stimulated, 500 pg/mL final | Potency, µM (highest dose often 46.1 µM), for the others: top-dose activity, negative = inhibition, most hits filed as inhibitors | 410,000 compounds, 1.2% hits | AID 588855; note: % is set by controls: 0 for no effect and ±100 for the full control effect; nearly all actives have a fitted effect of over 65% in size
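Read-out: total well GFP (ex488/em500-530) summed from mean per-cell fluorescence. Cells: HEPG2 CAGA-GFP, 1% FBS DMEM, 18 h at 37 degrees C with 500 pg/mL final TGF-beta. Unstimulated wells served as the full-inhibition control; stimulated DMSO wells = 0%.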
HepG2 tox-1 – kills HepG2 cells in TGF-b inhibitor counter-screen. AID 588856. 410,000 compounds, 0.76% hits. HepG2 CAGA-GFP viability, ATP luminescence, 18 h. Potency, µM (titrated, usually from 46.1 µM), for inactives: top-dose activity change, negative = cytotoxicity, hits mostly cytotoxic
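HepG2 CAGA-GFP cells (1000/well, DMEM with 1% FBS) received compound, then TGF-beta at 500 pg/mL final, and were incubated 18 hours at 37 degrees C. Viability was read by CellTiter-Glo luminescence. Media-only wells were set as complete cell-killing and DMSO as no toxicity.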
ATXN2 expr inh – reduces ATXN2 reporter expression in HEK-293 cells; HEK-293 ATXN2-luciferase reporter, luminescence, 24 h; Potency, µM (titrated, usually from 57 µM), without a hit: top-dose activity change, negative = inhibition, most hits filed as inhibitors; 360,000 compounds, 0.72% hits; AID 1745845; note: % is set by controls: 0 for no effect and ±100 for the full control effect; nearly all actives have a fitted effect of over 55% in size
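ATXN2-luciferase reporter cells (luciferase flanked by upstream and downstream ATXN2 gene portions) were treated 24 h at 37 °C with compounds at up to 57 uM. SteadyGlo luminescence gave expression; GF-AFC fluorescence gave viability.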
ATXN viability – cell viability loss in ATXN counter-screen; S2 cells (HEK-293 line with an ATXN2-luciferase reporter) viability, CellTiter-Fluor protease fluorescence, 24 h; Potency, µM (top dose mostly 56.7 µM), most hits filed as cytotoxic; 400,000 compounds, 0.49% hits; AID 651635; note: nearly all actives have a fitted effect of over 40% in size
HT1080-NT tox – kills 2HG-producing HT-1080-NT fibrosarcoma cells; Potency, µM (doses to about 46.1 µM), inactives show at the top dose activity, negative = less viability, most hits filed as cytotoxic; AID 686970; 360,000 compounds, 1.6% hits; HT-1080-NT fibrosarcoma viability, CellTiter-Glo ATP luminescence, 48 h;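 note: NT is the 2HG producing partner of a matched IDH1 knockdown line; 0% = DMSO-treated cells and -100% = media-only wells without cells; nearly all actives have a fitted effect of over 55% in size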
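Toxicity toward the 2HG-producing NT line was scored as %Activity, normalised to DMSO and no-cell wells, from CellTiter-Glo luminescence after 48 hours' treatment.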
HT1080 IDH1KD tx – toxicity to HT-1080 IDH1 knockdown cells (counter line); HT-1080 IDH1 knockdown viability, ATP luminescence, 48 h; Potency, µM (highest dose often 46.1 µM), inactives show at the highest dose activity, negative = toxicity, actives largely listed as cytotoxic; 360,000 compounds, 2% hits; AID 686971;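 note: 0% = DMSO wells and -100% = cell-free medium wells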
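IDH1KD HT-1080 cells, 750/well, RPMI + 5% FBS; compound pinned after 2 h settling; 48 h, 37 °C; CellTiter-Glo luminescence; % activity normalised to DMSO and no-cell wells; curves fitted, classed by r2 and efficacy.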
TGFb confirm – TGF-b pathway inhibition, cherry-pick retest; shares compounds with TGFb SMAD3 inh; HepG2 CAGA-GFP TGF-b reporter, GFP fluorescence, 18 h; cells stimulated with TGF-beta, 500 pg/mL; Potency, µM (titrated, usually from 46.1 µM), for the others: top-dose activity, negative = inhibition, actives largely listed as inhibitors; 1,600 compounds, 63% hits; note: % is set by controls: 0 for no effect and ±100 for the full control effect; nearly all actives have a fitted effect of over 65% in size
HepG2 tox-2 – toxic to HepG2 cells in TGF-b counterscreen; shares compounds with TGFb SMAD3 inh; 1,600 compounds, 27% hits; Potency, µM (doses to about 46.1 µM), without a hit: at the highest dose activity, negative = cytotoxicity, actives largely listed as inhibitors; HepG2 CAGA-GFP viability, ATP luminescence, 18 h; cells stimulated with TGF-beta, 500 pg/mL; note: % is set by controls: 0 for no effect and ±100 for the full control effect; nearly all actives have a fitted effect of over 70% in size
CCL64 TGFb inh – blocks TGF-b signaling in CCL64 reporter cells. 1,600 compounds, 41% hits. shares compounds with TGFb SMAD3 inh. CCL64 CAGA-GFP reporter, TGF-b stimulated, GFP fluorescence, 18 h. Potency, µM (titrated, usually from 46.1 µM), inactives show at the top dose activity, negative = inhibition, actives largely listed as inhibitors; note: nearly all actives have a fitted effect of over 65% in size
TGFb COP inh – validation of TGF-b inhibitors in HepG2 COP promoter reporter. 1,600 compounds, 3% hits. Potency, µM (series often up to 46.1 µM), without a hit: at the top dose activity, negative = inhibition, actives largely listed as inhibitors. shares compounds with TGFb SMAD3 inh. HepG2 COP-GFP TGF-b reporter, GFP fluorescence, 18 h; cells stimulated by added recombinant TGF-beta; note: nearly all actives have a fitted effect of over 70% in size
* hit, by the source's call; i = inactive; ? = inconclusive; . = no result given; [ ] = another dose, or the depositor's remark. Calls come from the whole dose curve; as a rule, active = well fitted curve in the direction sought with a large enough effect; inconclusive = small, poorly fitted or top-dose-only effect, or another doubt; inactive = no such curve, though single readings can be large; an effect the other way counts as inactive or inconclusive. Potency is the fitted concentration of half-maximal effect.

SMILES	TGFb SMAD3 inh	HepG2 tox-1	ATXN2 expr inh	ATXN viability	HT1080-NT tox	HT1080 IDH1KD tx	TGFb confirm	HepG2 tox-2	CCL64 TGFb inh	TGFb COP inh
Cc1cccc(CCNC(=O)c2cccc3c2C(=O)N(C2CCCCC2)C3)c1	12.6µM*	0.3%	-15.1%	i	?	-24.4%	14.6µM*	-9.9%	?	2.9%
COc1ccc(OC(=O)N(CC(=O)O)Cc2ccc(OCCc3nc(-c4ccccc4)oc3C)cc2)cc1	.	.	-0.3%	i	.	.	.	.	.	.
COCc1c(C(=O)N2CCCC(C)C2)cnn1-c1nccc(-c2cc(C)sc2C)n1 (stereo not given)	.	.	.	i	.	.	.	.	.	.
Cc1ccc(Cl)cc1N1CCN(C(=O)C2CCCN(Cc3nc(-c4cccc(Cl)c4)oc3C)C2)CC1 (stereo not given)	-12.5%	-2.3%	?	?	.	.	.	.	.	.
O=C(Nc1ccc2nc3n(c(=O)c2c1)CCCCC3)c1c(F)ccc([N+](=O)[O-])c1F	5.01µM*	11.2µM*	7.08µM*	.	9.2µM*	14.6µM*	2.59µM*	2.59µM*	4.11µM*	8.2µM*
COc1ccc(CCN(C)C(=O)c2cnn(-c3nccc(-c4ccc(C)o4)n3)c2C)cc1OC	.	.	.	i	.	.	.	.	.	.
O=C1c2ccccc2C(=O)N1c1nc(-c2ccc(F)cc2)cs1	41.9%	6.3%	.	.	.	.	.	.	.	.
CC(=O)Oc1c(I)cc(I)cc1C(=O)Nc1ccc(Cl)cc1	5.01µM*	-35.8%	?	?	20.6µM*	20.6µM*	4.61µM*	8.2µM*	6.51µM*	45.1%
COc1ccc(OC)c(-c2cc(Cl)c3c(c2)CC(CNC(=O)c2coc4c2C(=O)CCC4)O3)c1 (stereo not given)	.	.	.	i	.	.	.	.	.	.
COc1ccc(NC(=O)CCCSc2nc(-c3ccco3)cc(C(F)(F)F)n2)cc1OC	?	-4.4%	-30.6%	?	-24.3%	-25.3%	?	-10.8%	-27.8%	3.1%
CCN(CC)C(=O)c1cccc(-c2csc(C(O)c3ccc(OC)cc3)n2)c1 (stereo not given)	-4.5%	-2.5%	?	i	-13.0%	?	.	.	.	.
CC1(Cc2cccc(C(F)(F)F)c2)C(=O)Nc2ccc(-c3ccc(F)c(Cl)c3)cc21 (stereo not given)	10µM*	10µM*	?	.	?	?	?	18.4µM*	?	38.0%
CN(CC(=O)N1CCN(Cc2ccccc2)CC1)C(=O)Cc1cccc2ccccc12	14.1µM*	-8.0%	-14.8%	?	7.4%	0.1%	?	-16.2%	2.1%	-3.0%
COc1ccc(N(C(=O)Cc2cccs2)C(C(=O)NC2CCCC2)c2ccncc2)cc1 (stereo not given)	2.4%	5.8%	20.8%	i	5.0%	-0.7%	.	.	.	.
Cc1ccsc1C(=O)N(Cc1cc2cc3c(cc2nc1N1CCOCC1)CCC3)CC1CCCO1 (stereo not given)	.	.	.	i	.	.	.	.	.	.
Cc1nc(NC(=O)C(C)(C)C)sc1-c1nc(N)sc1-n1cc(-c2ccccc2)nn1	.	.	4.8%	i	2.7%	10.2%	.	.	.	.
O=C(C[C@@H]1C/C=C\C[C@@H](Cc2ccc(F)cc2)C(=O)OC[C@@H](Cc2ccccc2)NC1=O)N[C@H](CO)Cc1ccccc1	?	-34.2%	3.9%	i	0.7%	4.7%	3.1%	6.8%	4.3%	-0.3%
O=c1[nH]c(=O)n([C@H]2C[C@@H](O)[C@@H](CO)O2)cc1I	.	.	-0.2%	.	.	.	.	.	.	.
Cc1ccsc1/C=N/NC(=O)c1cc(-c2ccncc2)nc2ccccc12	?	-13.9%	-8.4%	i	?	0.92µM*	-71.4%	-27.0%	6.51µM*	-15.7%
FC(F)Oc1ccc(NC(=S)NC23CC4CC(CC(C4)C2)C3)cc1	12.6µM*	-23.7%	-4.1%	i	?	?	?	?	?	38.1%
CC(=O)c1cccc(NC(=O)/C=C/c2ccc([N+](=O)[O-])s2)c1	7.08µM*	-57.5%	?	.	?	?	4.11µM*	11.6µM*	2.06µM*	-2.0%
Nc1nc(NCc2ccc(Cl)c(Cl)c2)c2[nH]cnc2n1	-13.7%	-21.0%	.	.	.	.	.	.	.	.
COc1ccccc1NC(=O)c1ccc([N+](=O)[O-])o1	2.82µM*	12.6µM*	-23.7%	i	?	?	?	?	?	24.6%
CCOC(=O)c1cc(-c2ccc(OC)cc2)n(CCC(=O)NCCc2ccc(OCC)c(OCC)c2)c1C	-33.4%	-13.1%	.	.	.	.	.	.	.	.
c1ccc(Sc2ncnc3ccccc23)cc1	10µM*	-35.6%	27.3%	i	-25.8%	?	10.3µM*	?	?	39.5%
O=C1C2C3C=CC(C4CC34)C2C(=O)N1/N=C/c1ccc(-c2ccc([N+](=O)[O-])cc2)o1 (stereo not given)	-1.6%	-8.2%	-20.3%	i	-0.6%	-5.7%	.	.	.	.
COc1ccc(NC(=O)[C@@H]2CC=C[C@@H]3CCN(Cc4ccc(Cl)c(Cl)c4)C(=O)[C@@H]32)cc1	12.6µM*	-22.6%	-21.0%	?	-29.9%	?	2.91µM*	-21.8%	29.1µM*	28.7%
COc1cc(NC(=O)c2cc3ccccc3cc2O)c(OC)cc1Cl	4.47µM*	-57.7%	.	i	?	?	7.31µM*	6.51µM*	5.8µM*	33.1%
O=C(Nc1ccc(F)cc1F)Nc1sccc1-c1nc2ccccc2s1	11.2µM*	0.5%	.	i	?	0.9%	?	-16.5%	?	-4.9%
